# Experimental data reported in PubChem BioAssay AID1159580 (chemical genetic matrix, 2015).
# Out of some 5,500 compounds screened, about 2,000 (36%) were called active. About 18% were inconclusive and are not listed. The list shows a part of the results. Values without a mark were called inactive. Cut-off read from the data, not from the text of the source: active = normalized growth mostly below about 0.91 (no sharp cut-off); inconclusive = no clear call, values can overlap the other calls; inactive = mostly above about 0.92.
# Experiment: chemical genetic growth profiling, strain panel (AID 1159580);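 note: tested at 20 µM; growth read once vehicle control cultures reached saturation at 30 °C; 1 = growth at the plate median or of vehicle wells; lower values mean less growth of the strain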
# Settings: S. cerevisiae deletion strains, growth OD
smiles,measurement,setting,value
CC(C)(C)C(=O)/C(C#N)=C/c1c(Cl)cccc1Cl,normalized growth,"locus YAR019C, strain CDC15, active compounds read low",0.366 (active)
same,normalized growth,"locus YBL105C, strain PKC1, active compounds read low",0.373 (active)
same,normalized growth,"locus YBR135W, strain CKS1, active compounds read low",0.894 (active)
same,normalized growth,"locus YBR136W, strain MEC1, active compounds read low",0.722 (active)
same,normalized growth,"locus YDL017W, strain CDC7, active compounds read low",0.695 (active)
same,normalized growth,"locus YDL028C, strain MPS1, active compounds read low",0.919
same,normalized growth,"locus YDL108W, strain KIN28, active compounds read low",0.957
same,normalized growth,"locus YDL214C, strain PRR2, active compounds read low",0.124 (active)
same,normalized growth,"locus YDR052C, strain DBF4, active compounds read low",0.915
same,normalized growth,"locus YDR054C, strain cdc34, active compounds read low",0.291 (active)
same,normalized growth,"locus YDR226W, strain ADK1, active compounds read low",0.913
same,normalized growth,"locus YDR477W, strain SNF1, active compounds read low",0.11 (active)
same,normalized growth,"locus YER123W, strain YCK3, active compounds read low",0.105 (active)
same,normalized growth,"locus YER133W, strain GLC7, active compounds read low",0.108 (active)
same,normalized growth,"locus YFL029C, strain CAK1, active compounds read low",0.315 (active)
same,normalized growth,"locus YFR019W, strain FAB1, active compounds read low",0.108 (active)
same,normalized growth,"locus YFR028C, strain CDC14, active compounds read low",0.575 (active)
same,normalized growth,"locus YGR040W, strain KSS1, active compounds read low",0.112 (active)
same,normalized growth,"locus YGR052W, strain FMP48, active compounds read low",0.136 (active)
same,normalized growth,"locus YGR092W, strain DBF2, active compounds read low",0.11 (active)
same,normalized growth,"locus YHR030C, strain SLT2, active compounds read low",0.111 (active)
same,normalized growth,"locus YHR079C, strain IRE1, active compounds read low",0.112 (active)
same,normalized growth,"locus YHR082C, strain KSP1, active compounds read low",0.137 (active)
same,normalized growth,"locus YHR205W, strain SCH9, active compounds read low",0.000694 (active)
same,normalized growth,"locus YIL147C, strain SLN1, active compounds read low",0.691 (active)
same,normalized growth,"locus YJL095W, strain BCK1, active compounds read low",0.104 (active)
same,normalized growth,"locus YJL157C, strain FAR1, active compounds read low",0.105 (active)
same,normalized growth,"locus YJR016C, strain ILV3, active compounds read low",0.64 (active)
same,normalized growth,"locus YJR066W, strain TOR1 (second series), active compounds read low",0.124 (active)
same,normalized growth,"locus YJR066W, strain TOR1, active compounds read low",0.131 (active)
same,normalized growth,"locus YKL048C, strain ELM1, active compounds read low",0.151 (active)
same,normalized growth,"locus YKL067W, strain YNK1, active compounds read low",0.129 (active)
same,normalized growth,"locus YKL101W, strain HSL1, active compounds read low",0.131 (active)
same,normalized growth,"locus YKL193C, strain SDS22, active compounds read low",0.506 (active)
same,normalized growth,"locus YKL203C, strain TOR2, active compounds read low",0.115 (active)
same,normalized growth,"locus YLR113W, strain HOG1, active compounds read low",0.165 (active)
same,normalized growth,"locus YLR133W, strain CKI1, active compounds read low",0.125 (active)
same,normalized growth,"locus YLR403W, strain SFP1, active compounds read low",0.0102 (active)
same,normalized growth,"locus YML070W, strain DAK1, active compounds read low",0.122 (active)
same,normalized growth,"locus YMR001C, strain CDC5, active compounds read low",0.401 (active)
same,normalized growth,"locus YMR205C, strain PFK2 (second series), active compounds read low",0.142 (active)
same,normalized growth,"locus YMR277W, strain FCP1, active compounds read low",0.397 (active)
same,normalized growth,"locus YNL006W, strain LST8, active compounds read low",0.341 (active)
same,normalized growth,"locus YNL020C, strain ARK1, active compounds read low",0.118 (active)
same,normalized growth,"locus YNL161W, strain CBK1, active compounds read low",0.402 (active)
same,normalized growth,"locus YNL183C, strain NPR1, active compounds read low",0.132 (active)
same,normalized growth,"locus YNL207W, strain RIO2, active compounds read low",0.359 (active)
same,normalized growth,"locus YNL222W, strain SSU72, active compounds read low",0.619 (active)
same,normalized growth,"locus YNL307C, strain MCK1 (second series), active compounds read low",0.105 (active)
same,normalized growth,"locus YOL078W, strain AVO1, active compounds read low",0.492 (active)
same,normalized growth,"locus YOL136C, strain PFK27, active compounds read low",0.116 (active)
same,normalized growth,"locus YOR061W, strain CKA2, active compounds read low",0.157 (active)
same,normalized growth,"locus YOR119C, strain RIO1, active compounds read low",0.115 (active)
same,normalized growth,"locus YOR231W, strain MKK1, active compounds read low",0.131 (active)
same,normalized growth,"locus YOR329C, strain SCD5, active compounds read low",0.513 (active)
same,normalized growth,"locus YPL031C, strain PHO85, active compounds read low",0.102 (active)
same,normalized growth,"locus YPL153C, strain RAD53, active compounds read low",0.115 (active)
same,normalized growth,"locus YPL204W, strain HRR25, active compounds read low",0.11 (active)
same,normalized growth,"locus YPL209C, strain IPL1, active compounds read low",0.495 (active)
same,normalized growth,"locus YPL256C, strain CLN2, active compounds read low",0.152 (active)
same,normalized growth,"locus YPR025C, strain CCL1, active compounds read low",0.652 (active)
same,normalized growth,"locus YPR111W, strain DBF20, active compounds read low",0.949
same,normalized growth,"strain NNK1, active compounds read low",0.265 (active)
same,normalized growth,"strain TSCII, active compounds read low",0.322 (active)
